# Source: PubChem BioAssay AID540333 (Southern Research Specialized Biocontainment Screening …, 2011)
# Out of some 10,000 compounds screened, about 320 (3.2%) were called active. The entries come from a sample that favours actives as a whole. Unmarked numbers belong to inactive results. Cut-off read from the data, not from the text of the source: active = CPE inhibition mostly above about 9.1% (no sharp cut-off); inactive = mostly below about 7.2%.
# Experiment: antivirals protecting cells from dengue CPE – CPE readout, HTS (AID 540333)
# Details: Dengue virus CPE inhibition in host cells, at 20 µM; stronger effect = higher value
row,SMILES,CPE inhibition
1,CN(C)S(=O)(=O)c1cccc(NC(=O)CCSc2ccc(Cl)cc2)c1,inactive
2,Cc1ccc(S(=O)(=O)Nc2cccc3c2CCCC3)cc1,0.255%
3,CCOC(=O)C(=CNc1cc(C)ccn1)C(=O)OCC,inactive
4,CCOc1ccc(N=C2NC(=O)/C(=C/C(=O)OC)S2)cc1,0.935%
5,CCOC(=O)C1=C(O)/C(=C/c2ccc(OCC(=O)O)c(OCC)c2)SC1=Nc1ccc(OC)cc1,0.63%
6,O=S(=O)(/N=C(/Nc1ccccn1)c1ccc(Cl)cc1)c1ccc(Cl)cc1,0.025%
7,O=C(NC(=S)Nc1nc2c(s1)CCCC2)c1ccc(C(=O)c2ccccc2)cc1,11.3% (active)
8,Cn1c(SCC(=O)N2c3ccccc3Sc3ccccc32)nc2ccccc21,10.5%
9,O=C(CCC(=O)NCCCc1ccccc1)NCCCc1ccccc1,inactive
10,O=C(CSc1cccc[n+]1[O-])Nc1cc(S(=O)(=O)N2CCOCC2)ccc1Cl,inactive
11,Cc1cccc(NC(=S)N2CCCCC2)c1,0.28%
12,COc1cc(CN(C2CCCCC2C)S(=O)(=O)c2ccc(S(=O)(=O)NC3CC3)cc2)cc(OC)c1OC (centres undefined),19.9% (active)
13,O=C(CNc1cccc(C(F)(F)F)c1)N/N=C/c1cccc(Br)c1,9% (active)
14,CN(C)c1ccc(-c2nc3ccccn3c2/N=C/c2ccc(Br)cc2)cc1,14.2% (active)
15,Cc1cc(C)nc(N/N=C/C2=C(N3CCOCC3)C(=C/c3ccccc3)/CC2)n1,9.78% (active)
16,Cc1ccc(C(=O)c2ccccc2C(=O)OCC(=O)NCCc2ccc(Cl)cc2Cl)cc1,22.8% (active)
17,CN(/N=C/c1cc([N+](=O)[O-])ccc1O)c1ccccc1,1.04%
18,COc1ccc(C2=NN(C(=O)/C=C/c3ccccc3)C(c3ccccc3)C2)c(OC(C)=O)c1 (centres undefined),8.13%
19,CCCCC1=CC2=CC(=O)C(C)(OC(=O)CC)C(=O)C2=CN1C1CCCC1 (centres undefined),20.9% (active)
20,CC(C)(C)c1ccc(OCC(=O)N/N=C/c2ccc(N3CCOCC3)cc2)cc1,1.86%
21,NC(=O)C1(NC(=O)[C@@H]2CC3(CC(c4cccc(NC(=O)[C@@H]5CCC(=O)N5)c4)=NO3)CN2C(=O)c2cnccn2)CC1 (some centres undefined),0.745%
22,CC(C)OC(=O)c1c(NC(=O)CCC(=O)O)sc2c1CCCCC2,inactive
23,COC(=O)Cc1ccc2sc(-c3ccccc3)nc2c1,inactive
24,CC12CCC(C(=O)N(NC(=O)c3cccnc3)C1=O)C2(C)C (centres undefined),2.09%

row,SMILES,CPE inhibition
1,COc1ccc(-c2c(-c3cc(OC)cc(OC)c3)n(C)c3ccc(-c4cccc5[nH]ccc45)cc23)cc1,3.95%
2,CCCCCCCNC(=O)C1(CC2CC(c3ccccc3)=NO2)CCN(C(=O)OC(C)(C)C)CC1 (centres undefined),14.1% (active)
3,NC(=O)CSc1nc2c(c(=O)n1-c1ccccc1)C1(CCCCC1)Cc1ccccc1-2,13.4% (active)
4,Cc1ccc(CCNC(=O)CN(C)S(=O)(=O)c2cnc[nH]2)cc1,inactive
5,CCCCNc1c(-c2cccc(SC(C)CC)c2)nc2ccc(Cl)cn12 (centres undefined),1.45%
6,O=C(Nc1nc2c(s1)CCCC2)c1cc(-c2ccccc2)nc2ccccc12,5.19%
7,CC(=O)Nc1ccc(S(=O)(=O)NCC(=O)OCC(=O)NC(=O)C2CCCCC2)cc1,0.165%
8,COc1ccc(NCc2ccc([N+](=O)[O-])s2)c(OC)c1,11.8% (active)
9,CNC(=S)N(CCc1ccc(OC)c(OC)c1)Cc1cc2c(C)cc(C)cc2[nH]c1=O,inactive
10,CCCc1nc2c(c(=O)c3ccccc3n2C)c(=O)n1C1CCCCCC1,inactive
11,CCOC(=O)CCCNC(=O)COC(=O)[C@@H]1CCCN1S(=O)(=O)c1ccc(Cl)cc1,inactive
12,O=C(c1cc([N+](=O)[O-])ccc1N1CCCCC1)N1CCCC1,0.545%
13,CCOC(=O)c1cc(-c2ccccc2)sc1NC(=O)CC,inactive
14,O=C(Nc1ccc(F)cc1)c1ccccc1Oc1ccc(C(F)(F)F)cc1[N+](=O)[O-],9.71%
15,Cc1ccc(S(=O)(=O)NCCC(=O)Nc2ccc(C)c(Cl)c2)cc1C,12.8% (active)
16,Fc1ccc(CSc2ncnc3scc(-c4ccccc4)c23)cc1,1.17%
17,Cc1ccc(/C=C2\SC(=S)N(CCC(=O)NNS(=O)(=O)c3ccc(C)cc3)C2=O)cc1,0.18%
18,CC(C)CC(=O)NC1(C(F)(F)F)C(=O)N(CC(C)C)C2=C1C(=O)CC(C)(C)C2 (centres undefined),inactive
19,S=C(c1ccc(-c2ccccc2Cl)o1)N1CCCCC1,2.92%
20,COC(=O)c1ccc(CNC(=O)COC(=O)C23CC4CC(CC(C4)C2)C3)cc1,inactive
21,CCN1CCS/C1=C/C=C/C1=[N+](CC)CCS1,0.14%
22,COc1ccc(NC(=O)c2cc3c(s2)CCC(C)C3)cc1S(=O)(=O)N1CCOCC1 (centres undefined),16.7% (active)
23,CC(C)C(=O)NC(=S)Nc1sc2c(c1C(N)=O)CCCC2,inactive
24,Cc1cccc(OCCC(=O)Nc2ccc(C)c(S(=O)(=O)N3CCCCC3)c2)c1,16.7% (active)

row,SMILES,CPE inhibition
1,O=C(C[n+]1cc(-c2ccc(Cl)c(Cl)c2)n2c1CCC2)N1c2ccccc2Sc2ccccc21,15.1% (active)
2,CC(C)(C)[C@@H]1CCC(=O)N(CC[C@H](Sc2ccccc2)c2ccccc2)CC1,1.54%
3,COc1cc(/C=C2/C(=O)NN(c3cccc(C)c3)C2=O)ccc1OC(=O)c1ccco1,8.68%
4,COc1ccccc1CNC(=O)C(NS(=O)(=O)c1ccc2c(c1)OCCO2)C(C)C (centres undefined),inactive
5,COc1ccccc1OCCOCCOc1ccccc1Cl,inactive
6,Cc1cccc(Oc2nc(CN3CCOCC3)nc3sc4c(c23)CCCC4)c1,15.4% (active)
7,NS(=O)(=O)c1ccc(CCNC(=O)c2cc(-c3ccccc3)nc3ccccc23)cc1,inactive
8,CC(C)c1nc(C#N)c(N2CCOCC2)o1,inactive
9,O=C(COc1ccccc1[N+](=O)[O-])N/N=C/c1cccs1,inactive
10,CC(NC(=O)/C(C#N)=C/c1cn(-c2ccccc2)nc1-c1ccc(F)cc1)c1ccccc1 (centres undefined),8.04% (active)
11,COc1ccc(CN2C[C@H](Cc3ccccc3)[C@@H](CC(=O)Nc3ccccc3)C2=O)cc1,13.5% (active)
12,O=C(COC(=O)C12CC3CC(CC(C3)C1)C2)Nc1ccc([N+](=O)[O-])cc1Cl,1.98%
13,CCN(Cc1ccccc1)c1ccc(/C=N/NS(=O)(=O)c2ccc(C)c([N+](=O)[O-])c2)cc1,0.46%
14,Cc1ccc(NC(=O)CC(C(=O)O)c2ccccc2)cc1 (centres undefined),inactive
15,O=[N+]([O-])c1cccc(C(=S)N2CCN(c3ccccc3)CC2)c1,0.055%
16,CC(C)CNC(=S)N1CCN(C(c2ccccc2)c2ccccc2)CC1,27.6% (active)
17,Cc1ccc(-c2csc(N/N=C/c3ccco3)n2)c(C)c1,inactive
18,Cc1cc(NC(=O)CCc2ccccc2)c([N+](=O)[O-])cc1C,inactive
19,CN(Cc1ccccc1)c1nc(CN2CCOCC2)nc2scc(-c3ccccc3)c12,1.83%
20,O=C(CSc1nc2ccccc2n1S(=O)(=O)c1cccc([N+](=O)[O-])c1)NCc1cccs1,0.11%
21,C/C(=N\NC(=O)CN(c1ccccc1Br)S(C)(=O)=O)c1ccc2c(c1)OCCO2,0.855%
22,CCN1C(=O)S/C(=C/c2ccc(Sc3nc4ccccc4[nH]3)o2)C1=O,7.23%
23,CCOC(=O)N1CCN(C(=O)c2ccc(-n3c(C)ccc3C)cc2)CC1,0.68%
24,COc1cc(/C=N/NS(=O)(=O)c2ccccc2)ccc1OS(=O)(=O)c1ccc(C)cc1,0.62%

row,SMILES,CPE inhibition
1,CC1(OC(=O)C2CCCC2)C(=O)C=C2C=C3CCCCN3C=C2C1=O (centres undefined),inactive
2,CCNC(=O)/C(C#N)=C/c1c(N2CCN(Cc3ccc4c(c3)OCO4)CC2)nc2c(C)cccn2c1=O,inactive
3,COc1ccc(N2CCN(CC(=O)Nc3sccc3C#N)CC2)cc1,inactive
4,COc1ccc(CC(=O)Oc2cc(C)[nH]c(=O)c2[N+](=O)[O-])cc1,inactive
5,CCOP(=O)(OCC)C(NC(=O)Nc1ccccc1)C(N)=O (centres undefined),1.93%
6,O=C(CSc1nc2ccccc2s1)Nc1cc(S(=O)(=O)N2CCOCC2)ccc1O,inactive
7,Cc1c(-c2ccc(Br)cc2)nc2ccccn12,1.3%
8,CCN(Cc1ccccc1)c1ccc(/C=N/NC(=S)NC(C)C)cc1,30.1% (active)
9,CCCn1c(SCC(=O)N2N=C3/C(=C/c4ccc(OC)cc4)CCCC3C2c2ccc(OC)cc2)n[nH]c1=O (centres undefined),10.2% (active)
10,S=C(Nc1ccc(Oc2ccccc2)cc1)NC1CCCCCC1,0.02%
11,CCc1nnc(N2C(=O)c3ccc(Oc4ccc([N+](=O)[O-])cc4)cc3C2=O)s1,0.2%
12,COc1cc2c(cc1OC)C(C)N(C(=O)c1ccc(Br)o1)CC2 (centres undefined),inactive
13,O=C(c1cnn(C(=O)COc2ccc(Cl)cc2)c1)c1ccccc1O,inactive
14,COc1cccc(NC(=S)NCCN2CCOCC2)c1,inactive
15,S=C(NCC1CCCO1)Nc1ccc(Cl)cc1 (centres undefined),0.15%
16,COC(=O)c1c(NC(=O)CC2Sc3ccc(C(F)(F)F)cc3NC2=O)sc(C)c1C (centres undefined),0.71%
17,O=C(Cc1ccc(Br)cc1)N1CCN(c2ccccn2)CC1,inactive
18,Cc1ccc(-c2nn(-c3ccccc3)cc2C(=O)OCC(=O)Nc2ncc(Cl)cc2Cl)cc1,0.085%
19,CCOc1ccc(N2C(=O)/C(=C/c3ccco3)N(C)C2=S)cc1,3.13%
20,O=C1C(Cc2cccc([N+](=O)[O-])c2)SC(=Nc2ccccc2)N1c1ccccc1 (centres undefined),2.22%
21,N#CC(C#N)=Cc1ccc(-c2ccc(S(=O)(=O)N=C(N)N)cc2)o1,0.46%
22,COC(=O)c1ccc(COc2cccc3c2CCN(Cc2cccc(C)c2)C3=O)o1,0.825%
